Most compounds without a hit are left out; they make up all but 6.9% or so of the library.
HP1b chromo inh – HTS for Inhibitors of HP1-beta Chromodomain Interactions with Methylated Histone Tails; Potency, µM (top dose mostly 114 µM), most hits filed as inhibitors; hit rate 0.56% among 390,000; Chromobox protein homolog 1 (Homo sapiens), P83916; AlphaScreen HP1-beta / biotin-H3K9me3 peptide binding; also: nearly all actives have a fitted effect of over 70% in size
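AlphaScreen: HP1-beta (50 nM) preformed 30 min with biotin-H3(1-18)K9me3 peptide (50 nM) in PBS pH 7.4, 0.01% Tween-20. Compound added for 30 min at RT, then streptavidin donor/nickel chelate acceptor beads (10 ug/mL) for 30 min.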
VDR inh – Inhibitors of the vitamin D receptor (VDR): qHTS | AID 504847, 2011 | VDR-SRC2-3 peptide fluorescence polarization, 2 h | Potency, µM, usual class: inhibitors | hit rate 0.93% among 400,000 | Vitamin D3 receptor (Homo sapiens), P11473
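Fluorescence polarization assay measuring small-molecule disruption of VDR binding to the coregulator peptide SRC2-3. Compounds were pin-transferred (23 nl) into the reagent mix and incubated 2 h at room temperature before reading.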
JMJD2A Tudor inh – qHTS Assay for Inhibitors of JMJD2A-Tudor Domain; Lysine-specific demethylase 4A (Homo sapiens), O75164; AlphaScreen JMJD2A-Tudor / H3K4me3 peptide binding; hit rate 4.4% among 390,000; Potency, µM (top dose mostly 114 µM), usual class: inhibitors; AID 504339, 2011; also: nearly all actives have a fitted effect of over 50% in size
BAZ2B block – qHTS Assay for Inhibitors of BAZ2B; Bromodomain adjacent to zinc finger domain protein 2B (Homo sapiens), Q9UIF8; AlphaScreen BAZ2B-H3K14Ac peptide displacement; Potency, µM (titrated, usually from 114 µM), usual class: inhibitors; hit rate 4.4% among 360,000; AID 504333, 2011; also: nearly all actives have a fitted effect of over 60% in size
Target sequence (Q9UIF8 whole entry, looked up, the tested form may be a part): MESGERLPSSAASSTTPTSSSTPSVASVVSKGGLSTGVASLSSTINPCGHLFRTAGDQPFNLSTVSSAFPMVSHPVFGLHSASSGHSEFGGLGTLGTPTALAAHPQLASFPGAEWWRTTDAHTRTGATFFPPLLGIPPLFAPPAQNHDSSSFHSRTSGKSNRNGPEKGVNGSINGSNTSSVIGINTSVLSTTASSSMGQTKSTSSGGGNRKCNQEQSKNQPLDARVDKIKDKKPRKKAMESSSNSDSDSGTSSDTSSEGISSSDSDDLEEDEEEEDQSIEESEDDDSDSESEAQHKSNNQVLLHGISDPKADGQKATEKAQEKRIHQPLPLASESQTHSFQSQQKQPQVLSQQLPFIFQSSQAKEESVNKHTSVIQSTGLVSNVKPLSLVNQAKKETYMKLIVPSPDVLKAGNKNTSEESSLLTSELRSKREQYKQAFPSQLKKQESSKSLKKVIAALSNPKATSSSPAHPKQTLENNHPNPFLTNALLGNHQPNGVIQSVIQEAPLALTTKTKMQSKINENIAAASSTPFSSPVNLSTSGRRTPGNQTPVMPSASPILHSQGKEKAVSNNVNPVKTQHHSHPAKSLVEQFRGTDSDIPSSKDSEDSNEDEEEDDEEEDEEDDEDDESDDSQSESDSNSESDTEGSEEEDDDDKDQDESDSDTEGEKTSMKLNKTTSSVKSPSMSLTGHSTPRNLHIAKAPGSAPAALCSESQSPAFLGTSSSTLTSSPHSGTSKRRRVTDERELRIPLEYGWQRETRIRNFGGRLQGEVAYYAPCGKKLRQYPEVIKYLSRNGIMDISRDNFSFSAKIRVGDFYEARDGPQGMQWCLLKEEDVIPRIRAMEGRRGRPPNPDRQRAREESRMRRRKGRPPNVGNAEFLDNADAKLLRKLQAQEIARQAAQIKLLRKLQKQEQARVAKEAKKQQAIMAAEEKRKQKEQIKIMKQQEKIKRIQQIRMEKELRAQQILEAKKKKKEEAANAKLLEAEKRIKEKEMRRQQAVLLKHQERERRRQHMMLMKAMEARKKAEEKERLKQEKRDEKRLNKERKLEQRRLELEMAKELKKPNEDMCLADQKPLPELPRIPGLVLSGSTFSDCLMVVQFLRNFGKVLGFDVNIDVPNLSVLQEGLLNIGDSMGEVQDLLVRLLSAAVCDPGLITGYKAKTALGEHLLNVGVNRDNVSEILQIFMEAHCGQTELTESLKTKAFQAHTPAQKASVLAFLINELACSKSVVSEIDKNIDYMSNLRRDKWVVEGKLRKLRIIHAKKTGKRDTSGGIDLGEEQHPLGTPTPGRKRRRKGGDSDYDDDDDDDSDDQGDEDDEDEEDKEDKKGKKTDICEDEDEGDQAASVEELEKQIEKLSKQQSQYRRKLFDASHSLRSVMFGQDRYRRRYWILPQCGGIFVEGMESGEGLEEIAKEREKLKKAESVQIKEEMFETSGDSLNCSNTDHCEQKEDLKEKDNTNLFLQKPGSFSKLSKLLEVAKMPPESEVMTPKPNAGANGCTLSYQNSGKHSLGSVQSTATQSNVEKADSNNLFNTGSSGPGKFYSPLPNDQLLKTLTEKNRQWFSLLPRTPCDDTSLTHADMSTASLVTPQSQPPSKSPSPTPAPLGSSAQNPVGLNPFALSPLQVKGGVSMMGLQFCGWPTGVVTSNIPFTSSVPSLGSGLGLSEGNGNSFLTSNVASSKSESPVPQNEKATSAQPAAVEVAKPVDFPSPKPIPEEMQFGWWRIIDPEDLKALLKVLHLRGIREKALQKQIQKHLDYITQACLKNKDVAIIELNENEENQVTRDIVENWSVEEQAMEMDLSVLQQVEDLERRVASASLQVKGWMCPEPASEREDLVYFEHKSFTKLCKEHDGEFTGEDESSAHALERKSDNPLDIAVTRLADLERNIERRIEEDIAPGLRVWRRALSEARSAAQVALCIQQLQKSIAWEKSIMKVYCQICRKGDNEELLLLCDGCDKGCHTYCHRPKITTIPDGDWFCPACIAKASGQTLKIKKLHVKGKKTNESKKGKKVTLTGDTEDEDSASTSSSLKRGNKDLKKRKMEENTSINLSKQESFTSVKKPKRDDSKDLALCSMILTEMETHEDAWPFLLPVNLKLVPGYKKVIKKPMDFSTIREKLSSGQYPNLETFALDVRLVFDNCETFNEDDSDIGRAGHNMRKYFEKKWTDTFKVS
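BAZ2B (50 nM) with biotin-H3(5-23)K14Ac peptide (50 nM) in PBS pH 7.4, 0.01% Tween-20, preformed 30 min, then compound 30 min at room temperature; top concentration 110uM. AlphaScreen streptavidin donor/nickel chelate acceptor beads (10 ug/mL final), 20 min dark, signal read.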
PLK1 PBD inh – qHTS for Inhibitors of PLK1-PDB (polo-like kinase 1 - polo-box domain): Primary Screen | Serine/threonine-protein kinase PLK1 (Homo sapiens), P53350 | Plk1 PBD binding of FITC phosphopeptide, fluorescence polarization | Potency, µM, usual class: inhibitors | hit rate 2.8% among 360,000 | AID 720504, 2013; also: series mostly up to about 57 µM; nearly all actives have a fitted effect of over 65% in size
L3MBTL1 inh – qHTS Assay for the Inhibitors of L3MBTL1 | AID 485360, 2010 | AlphaScreen L3MBTL1–H3K9me1 peptide binding | hit rate 0.66% among 230,000 | Potency, µM (doses to about 57.1 µM), usual class: inhibitors | Lethal(3)malignant brain tumor-like protein 1 (Homo sapiens), Q9Y468; also: nearly all actives have a fitted effect of over 60% in size
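L3MBTL1 (50 nM) pre-complexed 30 min with biotinylated H3(1-15)K9me1 peptide (75 nM), then compounds added for 30 min at room temperature; AlphaScreen streptavidin donor/nickel chelate acceptor beads (10 ug/mL final) read after 30 min dark incubation.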
Large screens that a line does not name were inactive; ! = repeats disagree. Calls follow the shape of the dose curve; as a rule, active = well fitted curve in the direction sought with a large enough effect; inconclusive = small, poorly fitted or top-dose-only effect, or another doubt; inactive = no such curve, though single readings can be large; an effect the other way counts as inactive or inconclusive.

O=C(NCc1cccnc1)c1ccc(-c2cccc(Cl)c2Cl)o1	BAZ2B block 71µM
COC(=O)c1ccc(/C=N/N2CCN(Cc3ccc(Cl)cc3)CC2)cc1	none
Cc1sc2ncnc(Nc3ccccc3)c2c1C	PLK1 PBD inh 26.7µM (no result: L3MBTL1 inh)
Cc1ccc(-n2nc(-c3ccco3)cc2C(=O)O)c(C)c1	JMJD2A Tudor inh 56µM, BAZ2B block 45µM, L3MBTL1 inh 7.9µM
COCCN(C(=O)COC(=O)Cc1cccc2ccccc12)c1c(N)n(Cc2ccccc2)c(=O)[nH]c1=O	none (no result: L3MBTL1 inh)
CN(C)Cc1ccccc1-c1nccc(N(C)Cc2ccco2)n1	none (no result: HP1b chromo inh, JMJD2A Tudor inh, BAZ2B block, PLK1 PBD inh, L3MBTL1 inh)
CCCOC1CCCN(Cc2nc(-c3ccc(C(=O)OC)cc3)no2)C1 (centres undefined)	none
COc1ccc(CCNc2oc(COc3ccccc3Cl)nc2C#N)cc1OC	JMJD2A Tudor inh inconclusive, BAZ2B block inconclusive
CC(=O)Oc1oc(-c2ccccc2)nc1C=Nc1ccc(N(C)C)cc1	none
C[N+](C)(C)CCN1CCc2ccccc21	none (no result: HP1b chromo inh, VDR inh, JMJD2A Tudor inh, BAZ2B block, L3MBTL1 inh)
COc1ccc2noc3c2c1C(=O)c1ccccc1-3	VDR inh inconclusive, JMJD2A Tudor inh inconclusive, PLK1 PBD inh 0.38µM (no result: BAZ2B block, L3MBTL1 inh)
O=C(CSc1ccc(-c2ccccn2)nn1)N1CCCC1	VDR inh 71µM, JMJD2A Tudor inh 3.2µM, BAZ2B block 7.1µM, PLK1 PBD inh 13µM (no result: L3MBTL1 inh)
COc1ccc(Nc2nc3ccc(OC)cc3s2)cc1	JMJD2A Tudor inh inconclusive, BAZ2B block 56.2µM
O=C(CC1SC(=O)N(c2ccccc2)C1=O)Nc1ccc(Br)cc1 (centres undefined)	VDR inh 35µM, BAZ2B block inconclusive, PLK1 PBD inh inconclusive
N=c1c(S(=O)(=O)c2ccc(Br)cc2)cc2c(=O)n3ccccc3nc2n1C1CCCCC1	none (no result: L3MBTL1 inh)
CCCCCOc1ccc(/C=c2\sc3nc(=O)c(-c4ccccc4)nn3c2=O)cc1OC	none
CCOC(=O)c1ccc(OCC2c3cc(OC)c(OC)cc3CCN2C(=O)Cc2ccc(F)cc2)cc1 (centres undefined)	BAZ2B block inconclusive (no result: PLK1 PBD inh, L3MBTL1 inh)
O=C(COc1ccc(Cl)cc1)Nc1nc(-c2ccncc2)cs1	HP1b chromo inh inconclusive, VDR inh inconclusive, PLK1 PBD inh 9.5µM (no result: L3MBTL1 inh)
Cc1sc2ncnc(NCc3ccccc3)c2c1C	none
CC(=O)NC1C(OCc2ccccc2)OC2COC(c3ccccc3)OC2C1OCC(=O)O (centres undefined)	JMJD2A Tudor inh inconclusive, PLK1 PBD inh 21µM
CC(N)C(=O)NC(C(=O)N1CCCC1C(=O)NC(c1ccccc1)c1ccccc1)C(C)C (centres undefined)	JMJD2A Tudor inh 89µM
O=C(c1ccco1)N1CCC2(CCN(Cc3nccs3)CC2)CC1	none (no result: HP1b chromo inh, JMJD2A Tudor inh, BAZ2B block, PLK1 PBD inh, L3MBTL1 inh)
CC1CN(c2ccc([N+](=O)[O-])c(NCCOc3ccccc3)c2)CC(C)N1 (centres undefined)	JMJD2A Tudor inh inconclusive, BAZ2B block inconclusive
Cc1cccc(C)c1NC(=O)C(c1ccccc1)N1CCC1=O (centres undefined)	VDR inh inconclusive, JMJD2A Tudor inh 40µM, PLK1 PBD inh 17µM
COC(=O)CCN1CCC2CC1c1cc(Cl)ccc12 (centres undefined)	none (no result: BAZ2B block, L3MBTL1 inh)
CC(=O)Nc1ccc(C=NNc2ccc([N+](=O)[O-])cc2S(=O)(=O)Nc2ccccc2C(=O)O)cc1	VDR inh inconclusive, JMJD2A Tudor inh inconclusive, PLK1 PBD inh inconclusive (no result: BAZ2B block)
COc1ccc(-n2c(-c3ccc(Cl)cc3)cc3c2CC(C)(C)CC3=O)c(OC)c1	HP1b chromo inh inconclusive, JMJD2A Tudor inh 14µM, BAZ2B block 11µM (no result: PLK1 PBD inh, L3MBTL1 inh)
Cc1ccc(-c2csc(NC(=O)c3ccc(C)o3)n2)cc1	none
CO/N=C(\C(=O)NC1C(=O)N2C(C(=O)OCOC(=O)C(C)(C)C)=C(/C=C\c3scnc3C)CSC12)c1csc(N)n1 (centres undefined)	VDR inh 35µM (no result: HP1b chromo inh, JMJD2A Tudor inh, BAZ2B block, PLK1 PBD inh, L3MBTL1 inh)
COc1ccccc1/C=C/C(=O)c1cc(Br)ccc1OC(=O)c1ccco1	VDR inh inconclusive, JMJD2A Tudor inh 56µM, PLK1 PBD inh 24µM (no result: BAZ2B block, L3MBTL1 inh)
CCOc1ccc(-n2c(N)c(C(=O)N3CCN(C)CC3)sc2=S)cc1	none
c1ccc(Cc2nnc3sc(-c4cccs4)nn23)cc1	VDR inh inconclusive, PLK1 PBD inh 15µM
Cc1ccc(C(=O)N2CCc3ccccc32)cc1[N+](=O)[O-]	JMJD2A Tudor inh inconclusive, PLK1 PBD inh 30µM
O=C(O)c1ccccc1C(=O)Nc1ccc(S(=O)(=O)Nc2nccs2)cc1	BAZ2B block 50µM
Cn1cc(C(c2ccccc2)c2ccc(Cl)s2)c2ccccc21 (centres undefined)	none (no result: PLK1 PBD inh, L3MBTL1 inh)
CC(=O)OCC(CO)OC(C)=O (centres undefined) (tested in a mixture with another compound)	none (no result: HP1b chromo inh, JMJD2A Tudor inh, BAZ2B block, PLK1 PBD inh, L3MBTL1 inh)
O=C(O)CSc1nc2ccc(NC(=O)COc3ccc(Cl)cc3)cc2s1	JMJD2A Tudor inh inconclusive, BAZ2B block 71µM (no result: PLK1 PBD inh, L3MBTL1 inh)
O=S(=O)(c1ccc(-c2cc(C(F)(F)F)on2)s1)N1CCN(c2ccccc2F)CC1	none (no result: PLK1 PBD inh, L3MBTL1 inh)
COc1cc(/C=N/n2c(-c3n[nH]c4c3CCC4)n[nH]c2=S)ccc1O	HP1b chromo inh inconclusive, JMJD2A Tudor inh 3.2µM, PLK1 PBD inh inconclusive (no result: L3MBTL1 inh)
CCOc1ccc(C2C(C(=O)c3ccco3)=C(O)C(=O)N2CCN2CCOCC2)cc1OCC (centres undefined)	none (no result: L3MBTL1 inh)

High-throughput results as filed in PubChem BioAssay.
